# Assay outcomes as filed in PubChem BioAssay.
# Rows were chosen to be rich in hits. Some 4.1% of all compounds tested hit in one or more screens of this group.
# PfHsp90 yeast 2 – growth inhibition of PfHsp90-expressing yeast, primary screen, antimalarial PfHsp90 inhibitor project, S. cerevisiae, BacTiter-Glo luminescence, single point, set 2; BacTiter-Glo ATP, 48 h; yeast lacking PDR1 and PDR3 efflux regulators; inhibition, % at 9.4 µM; 310,000 compounds, 0.32% hits; AID 504621, 2011;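 active = every replicate shows inhibition above about 80%, whatever the replicate mean, limit read from the data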
# TIM10 inh – growth inhibitors of isogenic TIM10 control yeast, primary screen, counter-screen for tim10-1 yeast inhibitor project, luminescence, uHTS | inhibition, % at 10 µM | 330,000 compounds, 1.4% hits | S. cerevisiae TIM10 strain growth, BacTiter-Glo luminescence, 24 h;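 active = inhibition of 40% or more at the single tested concentration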;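 also: wild-type TIM10 isogenic control strain grown at permissive 25 °C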
# NALP1 inh – NALP1 inflammasome inhibitors in reconstituted yeast, colorimetric, S. cerevisiae, triplicate retest | 280,000 compounds, 0.61% hits | inhibition, % at 10 µM | S. cerevisiae NALP1/ASC/caspase-1 growth, X-gal OD620, 72 h; in the data active = inhibition mostly above about 24%, no sharp cut-off; inactive = mostly below about 32%
# NALP3 yeast inh – NALP3 inflammasome inhibitors in reconstituted yeast, primary screen, luminescence, uHTS; inhibition, % at 10 µM; Yeast reconstituted NLRP3/ASC/caspase-1, beta-gal luminescence, 24 h; 330,000 compounds, 0.39% hits; AID 2825, 2010;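 active = inhibition of 50% or more; inactive = inhibition below 50%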
# tim23-1 inh – growth inhibitors of tim23-1 mutant yeast, primary screen, luminescence, uHTS | S. cerevisiae tim23-1 growth, BacTiter-Glo luminescence, 24 h | inhibition, % at 20 µM | 330,000 compounds, 1.3% hits | AID 463212, 2010;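 active = growth inhibition of the mutant yeast at or above 50%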;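 also: temperature-sensitive mutant grown at 25 °C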
# tim10-1 inh – growth inhibitors of tim10-1 mutant yeast, primary screen, luminescence, uHTS. AID 463190, 2010. inhibition, % at 20 µM. S. cerevisiae tim10-1 ts strain growth, BacTiter-Glo, 24 h. 330,000 compounds, 2.2% hits;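 active = inhibition of at least 40%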;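 also: mutant grown at 25 °C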
# Numbers stand for hits; . = inactive; / = not tested or not shown.
SMILES,PfHsp90 yeast 2,TIM10 inh,NALP1 inh,NALP3 yeast inh,tim23-1 inh,tim10-1 inh
O=C(c1ccco1)N1CCN(C(=O)c2ccc(CS(=O)c3ccc(F)cc3)o2)CC1 (stereo not drawn),.,.,44.3,.,.,.
CCCCOc1ccc(C(=O)O)cc1,.,.,20,.,.,.
Cc1c2c(nc3ccccc13)CCC(C)C2 (stereo not drawn),.,.,36.4,.,.,.
CC(=O)NC(=S)Nc1cccc([N+](=O)[O-])c1,.,.,.,.,.,.
Cc1ccc(S(=O)(=O)c2cnc(-c3ccccc3)nc2N2CCN(C)CC2)cc1,.,.,.,.,.,.
Cc1cc(C(C)(C)CC(C)(C)C)ccc1OCCOCC[N+](C)(C)Cc1ccccc1,113,.,/,.,.,.
CC(C)CN(C(=O)CSc1nncs1)c1c(N)n(CC(C)C)c(=O)[nH]c1=O,.,.,45,.,.,.
CN(C)CCN(C(=O)c1ccc2c(c1)CCCC2)c1nc2c(F)cccc2s1,.,.,41.8,.,.,.
CN(C)S(=O)(=O)c1cccc(NC(=O)CN2C(=O)NC3(CCc4ccccc4C3)C2=O)c1 (stereo not drawn),.,.,.,.,.,.
O=C(NCCCN1CCOCC1)/C(=C/c1ccco1)NC(=O)c1ccccc1,.,.,.,.,.,.
CCOC(=O)c1c(C)[nH]c(C)c1S(=O)(=O)N1CCCCC1,.,.,.,.,.,.
COc1ccccc1N(C)S(=O)(=O)c1ccc(C(=O)OCC(=O)N(C(C)C)C(C)C)cc1,/,.,26,.,.,.
O=C(OCc1ccccc1)N(CCF)c1cn(Cc2ccccc2)c(=O)n(Cc2ccccc2)c1=O,.,/,/,/,/,/
C[C@@H](C(=O)NCc1ccccc1)N1C(=O)C2CC=CCC2C1=O (stereo partly drawn),/,.,36,.,.,.
O=C(COC(=O)/C=C/c1cccs1)Nc1nc(-c2cccc(Br)c2)cs1,.,.,/,.,.,.
CCOC(=O)c1ccc(N2Cc3ccccc3C2=N)cc1,.,.,40,.,.,.
CC1(C)CC(=O)C(C=NCCN2CCN(CC(=O)Nc3ccc(Cl)cc3)CC2)=C(O)C1,.,.,.,.,.,.
CCc1ccc2[nH]c(=O)c(CN(Cc3ccco3)C(=S)NCC3CCCO3)cc2c1 (stereo not drawn),.,.,38,.,.,.
CCOc1ccc(NC(=S)Nc2cccc3ccccc23)cc1,.,.,40,.,.,.
COc1ccc(CCN2C(=O)C=CC2=O)cc1OC,104,/,/,/,/,/
CN1CCN(C(=S)NC(=O)c2ccccc2Br)CC1,.,.,.,.,.,.
Cc1ccc(S(=O)(=O)NCc2ccccc2C)cc1,.,.,.,.,.,.
CCCCCCCCCCCCCCCCn1cc[n+](CC(C)=O)c1,104.8,/,77.9,/,/,/
CCCCNC(=O)CN(Cc1ccco1)S(=O)(=O)c1ccc(C(C)=O)cc1,.,.,/,.,.,.
O=C(CSc1nnnn1-c1cccc(F)c1)NC1CC1,.,.,/,.,.,.
SMILES,PfHsp90 yeast 2,TIM10 inh,NALP1 inh,NALP3 yeast inh,tim23-1 inh,tim10-1 inh
O=C(O)/C=C/c1cn(-c2ccccc2)nc1-c1ccc2c(c1)OCCO2,.,.,.,.,.,.
CC(Sc1nc2ccccc2c(=O)n1CCc1ccc(S(N)(=O)=O)cc1)C(=O)NC(N)=O (stereo not drawn),.,.,.,.,.,.
Cc1ccc(N2CCN(CC(O)COc3ccc([N+](=O)[O-])cc3)CC2)cc1 (stereo not drawn),.,.,.,.,.,.
Cc1c(-c2ccccc2)oc2c(C(=O)N3CCN(c4ccc([N+](=O)[O-])cc4)CC3)cccc2c1=O,.,.,.,.,.,.
CC(=O)N(C)c1ccc(N=NC2C(=O)N(C(N)=S)N=C2C)cc1 (stereo not drawn),.,.,.,.,.,.
O=C(N/N=C/c1cc2c3c(c1O)CCCN3CCC2)c1ccccc1O,107,/,.,/,/,/
COc1cccc(OCC(O)CN2CCN(c3ccccn3)CC2)c1 (stereo not drawn),.,.,.,.,.,.
COc1ccccc1CN1CC(C(=O)NCc2cc(C(C)C)no2)CCC1=O (stereo not drawn),.,.,.,.,.,.
CCOc1ccc(CCNC(=O)c2cccs2)cc1OCC,.,.,.,.,.,.
CCOP(=O)(OCC)C(Nc1ccccc1)c1ccccc1C(F)(F)F (stereo not drawn),.,.,.,.,.,.
CCCN(CC1CC1)C(=S)Nc1ccc(Oc2ccccc2)cc1,.,.,61,.,.,.
Nc1nnc(-c2cc3ccccc3oc2=O)s1,.,.,.,.,.,.
CC(NC(=O)c1ccco1)C1CCCO1 (stereo not drawn),.,.,44,.,.,.
CC(C)NCC(O)Cn1c2c(c3ccccc31)CCc1c-2cnn1-c1ccccc1 (stereo not drawn),.,.,22,.,.,.
CCOc1ccc(Cl)cc1S(=O)(=O)n1cnc2cc(C)c(C)cc21,.,.,41,.,.,.
CCCCOc1ccc(C(=O)NNC(=S)NC(=O)CC)cc1,106,/,.,/,/,/
CC(=O)Nc1ccc(Nc2nc(-c3sc(C)nc3C)cs2)cc1,.,.,.,.,.,.
COc1ccc(CC(=O)OC(C)CN2CCOCC2)cc1 (stereo not drawn),.,.,29,.,.,.
COCCN=C1Sc2nc3ccc(C)cc3cc2CN1Cc1ccco1,.,.,48,.,.,.
O=C(Nc1ccc(C2=NCCN2)cc1)c1ccc(C(=O)Nc2ccc(C3=NCCN3)cc2)c([N+](=O)[O-])c1,.,.,35,.,.,.
CC(C)C(=O)Nc1ccc(C(=O)N/N=C/c2cc(Br)cc(Br)c2O)cc1,.,.,.,.,.,.
CCCCNc1nc(CC)c2c(c1C#N)CCCC2,.,.,41,.,.,.
Cc1ccc(NC(=O)Cn2cnc3cc([N+](=O)[O-])ccc3c2=O)cc1,.,.,36.9,.,.,.
CC(=O)CSc1nc(-c2cccs2)c(C#N)c(=O)[nH]1,.,.,36,.,.,.
O=C(CN1CCCC(O)C1)N1c2ccccc2Sc2ccc(C(F)(F)F)cc21 (stereo not drawn),.,.,.,.,.,.
COc1cc(OC)cc(C(=O)NCC2CCCN(Cc3cccc(C(C)=O)c3)C2)c1 (stereo not drawn),.,.,.,.,.,.
